The values below come from ChEMBL document CHEMBL3988442, “University of Dundee, Small-Polar-MMV Screening Library” (2021).

Molecules are shown by their SMILES.

For one test, the target named is T1, Arginase-2, mitochondrial (Homo sapiens) (UniProt P78540).
T1 sequence (whole entry): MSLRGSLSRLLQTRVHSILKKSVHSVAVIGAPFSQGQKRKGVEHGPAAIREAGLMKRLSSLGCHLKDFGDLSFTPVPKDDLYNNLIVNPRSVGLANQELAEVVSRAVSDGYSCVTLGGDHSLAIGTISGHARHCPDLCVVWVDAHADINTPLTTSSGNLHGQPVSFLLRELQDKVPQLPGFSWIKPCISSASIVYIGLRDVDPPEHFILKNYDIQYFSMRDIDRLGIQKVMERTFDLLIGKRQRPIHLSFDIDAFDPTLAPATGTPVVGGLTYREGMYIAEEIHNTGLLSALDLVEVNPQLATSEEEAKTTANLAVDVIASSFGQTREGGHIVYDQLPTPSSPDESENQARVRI
The experiment in a line: in vitro enzyme assay to detect the production of urea directly proportional to the activity of Arginase II. The test is classed as functional. The arrangement: scale not given: in the data most compounds retested in dose-response had high values. The note with it: 33.3 µM.
On to `COc1ccccc1CC(=O)NCc1c(C)nc2cc(=O)[nH]n2c1C`, for which the Percent Effect was 1.53%.

With `Cc1cc(-c2nnc(SCC(=O)O)n2C(C)c2ccccc2)nn1C` (stereo not drawn), the Percent Effect is 1.77%.

For `CCOCCOC(C)C(=O)NCc1cn2cc(Br)ccc2n1` (stereo not drawn), the Percent Effect amounted to 1.18%.

Turning to `CCc1nc2n(n1)CC(NCc1nc(C)ccc1O)CC2` (stereo not drawn), the Percent Effect is -2.37%.

With `COc1ccccc1CC(=O)NS(C)(=O)=O`, the Percent Effect was -1.42%.

Take `Cn1ccc(C(=O)NC2CCC23CCN(C(=O)c2ccncc2)CC3)c1` (stereo not drawn): the Percent Effect came to 0%.

On to `O=C1N(c2ccc(F)cc2)Cc2nc(=O)n(Cc3cccc(Cl)c3)n21`, for which the Percent Effect was -3.35%.

As for `CNc1oc(-c2cc(S(=O)(=O)N3CCCCCC3)c(C)o2)nc1C#N`, the Percent Effect was -3.35%.

In the case of `COc1ccc(CN2CCCC3(CCN(c4ccsc4)C3=O)C2)cc1` (stereo not drawn), the Percent Effect was 3.96%.

In the case of `CCCc1n[nH]c(C2CN(CCCOc3ccccc3)CCO2)n1` (stereo not drawn), the Percent Effect was 1.5%.

On to `COCCNC(=O)c1sc(Nc2ccc(Cl)cn2)nc1C`, for which the Percent Effect was -3.7%.

On to `c1ccc(CCN2CCOC(Cn3cccn3)C2)nc1` (stereo not drawn), for which the Percent Effect came to 1.05%.

`CC1=Nc2c(c(=O)[nH]n2C(C)C)C(c2ccccc2)S1` (stereo not drawn): the Percent Effect was -3.7%.

In the case of `CCCS(=O)(=O)N1CCO[C@H]2[C@H](OCc3ccccn3)CC[C@@H]21`, the Percent Effect was 5%.

Take `Cc1nn(C)c(C)c1C1CCCN1C(=O)CCNc1ncccn1` (stereo not drawn): the Percent Effect is -8.63%.

`Cn1c(Cn2ccnc2)nnc1C1CCCN(C2CCCCC2)C1` (stereo not drawn): the Percent Effect worked out at 2.38%.

For `Cc1cc(N2CCN(C(=O)c3cc(Cl)c[nH]3)CC2)nc(N)n1`, the Percent Effect is -2.4%.

In the case of `CCNc1cc2c(nn1)CCN(C(=O)c1ccc(NC3CC3)nc1)C2`, the Percent Effect came out at 1.15%.

With `Cc1cn2c(n1)CCC(NC(=O)CCn1ccnn1)C2` (stereo not drawn), the Percent Effect is 3.24%.

The next test concerns the target T2, Proteasome subunit beta (Trypanosoma cruzi) (UniProt O96673).
T2 sequence (whole entry): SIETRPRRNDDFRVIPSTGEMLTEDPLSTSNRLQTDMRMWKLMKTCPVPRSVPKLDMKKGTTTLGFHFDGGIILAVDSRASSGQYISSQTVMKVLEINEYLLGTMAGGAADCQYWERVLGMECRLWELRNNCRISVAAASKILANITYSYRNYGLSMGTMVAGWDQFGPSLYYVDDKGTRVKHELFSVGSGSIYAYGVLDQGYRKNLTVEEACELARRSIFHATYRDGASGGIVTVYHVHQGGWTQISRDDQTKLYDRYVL
The experiment in a line: Trypanosoma cruzi proteasome chymotrypsin-like activity (TcProtChymo) assay. It is filed as functional. Details: scale not given: in the data most compounds retested in dose-response had high values. The note with it: 9.37 µM.
Regarding `CCc1cnc(CN(C(C)=O)C2CCN(CCc3cnn(C)c3)C2)o1` (stereo not drawn), the Percent Effect stood at 9.56%.

Consider `CC(C)c1nnc2n1CC(CNCc1ccncc1)CC2` (stereo not drawn), for which the Percent Effect worked out at 17%.

Regarding `O=S(=O)(Cc1ccccc1F)NCCN1CCOCC1`, the Percent Effect is 12.6%.

`COc1cc(C(=O)N2CCC(c3n[nH]c(C4CC4)n3)CC2)ccc1C`: the Percent Effect was -0.686%.

As to `CC(C)(C)C(=O)NS(=O)(=O)c1ccc(C#N)cc1C(F)(F)F`, the Percent Effect stood at 1.8%.

Consider `O=C(N1CCCO1)[C@@]12CCO[C@@H]1CCN(C1CCCCC1)C2`, for which the Percent Effect worked out at 4.96%.

Regarding `O=C(c1ccccc1-n1cccn1)N1CCCN(c2cccnn2)CC1`, the Percent Effect is 9.46%.

On to `Cc1cc(C)n(CC2CCCN2C(=O)c2cnn(C)c2C2CC2)n1` (stereo not drawn), for which the Percent Effect stood at 0.718%.

For the molecule `CCC(C)(NCC(=O)Nc1nc(C)cs1)c1nc(C)cs1` (stereo not drawn), the Percent Effect worked out at 7.47%.

As for `CCOc1nnc(CN2CCC(N(C)Cc3noc(C)n3)C2)s1` (stereo not drawn), the Percent Effect turned out to be 12.4%.

For `Cc1ccc(=O)n(CC2(O)CCN(Cc3cnc(C)nc3)CC2)n1`, the Percent Effect stood at 11.9%.

`O=C(Cn1c(=O)n(Cc2ccco2)c2ncccc21)Nc1ccccn1`: the Percent Effect stood at 9.2%.

On to `COc1cccc(N2CCN(CC(O)c3cc(C)sc3C)CC2)c1` (stereo not drawn), for which the Percent Effect came to 5.62%.

In the case of `CCOCC(=O)NC1(c2cccc(Br)c2)CC1`, the Percent Effect was 7.76%.

For the molecule `CCc1noc(C(C)N(C)CC(=O)Nc2ccc(C)cc2)n1` (stereo not drawn), the Percent Effect is -0.887%.

Turning to `CCn1cnnc1CNC(=O)c1cc(Cl)ccc1OC`, the Percent Effect came to 11.2%.

As for `CCc1nc(CNC(=O)Nc2ccc(C(=O)NC)cc2C)cs1`, the Percent Effect was found to be 4.88%.

On to `O=C(CCc1cccs1)N1CCC(Nc2cccnn2)CC1`, for which the Percent Effect came to 9.73%.

`COCC(=O)N1CCCC1c1cc(Nc2nnc(C)s2)nc(C)n1` (stereo not drawn): the Percent Effect was -2.38%.

`CCn1ccnc1CN1C[C@@H](CN2CCCC2)[C@@H](CO)C1`: the Percent Effect was determined as 8.28%.

In the case of `COc1ccccc1CC(=O)NCc1c(C)nc2cc(=O)[nH]n2c1C`, the Percent Effect was 8.02%.

In the case of `Cc1cc(-c2nnc(SCC(=O)O)n2C(C)c2ccccc2)nn1C` (stereo not drawn), the Percent Effect was found to be 14.9%.

`CCOCCOC(C)C(=O)NCc1cn2cc(Br)ccc2n1` (stereo not drawn): the Percent Effect was 9.68%.

For the molecule `CCc1nc2n(n1)CC(NCc1nc(C)ccc1O)CC2` (stereo not drawn), the Percent Effect was 5.85%.

Regarding `COc1ccccc1CC(=O)NS(C)(=O)=O`, the Percent Effect stood at 7.6%.

In the case of `Cn1ccc(C(=O)NC2CCC23CCN(C(=O)c2ccncc2)CC3)c1` (stereo not drawn), the Percent Effect was determined as 13.6%.

With `O=C1N(c2ccc(F)cc2)Cc2nc(=O)n(Cc3cccc(Cl)c3)n21`, the Percent Effect amounted to 5.36%.

For the molecule `CNc1oc(-c2cc(S(=O)(=O)N3CCCCCC3)c(C)o2)nc1C#N`, the Percent Effect came to 11.3%.

In the case of `COc1ccc(CN2CCCC3(CCN(c4ccsc4)C3=O)C2)cc1` (stereo not drawn), the Percent Effect is 6.78%.
